Results reported in PubChem BioAssay (EPA / NIEHS).
Active and inactive are the calls of the source. How the source made its calls: active means hit-call score of the fitted dose curve at least 0.9, where 1 is the maximum; inactive means score below 0.9.

read-out: ABC Transporter (ABCB11), ABCB11 (gene 8647); experiment: LTEA_HepaRG_ABCB11: Life Technologies and Expression Analysis (LTEA) Assay for ABC Transporter (ABCB11) using HepaRG (AID 2283463); conditions: mRNA level, 48 h; actives raise or lower the signal
Procedure: LTEA_HepaRG is a cell based, multiplexed-readout assay that uses HepaRG, a human liver cell line, with measurements taken at 48 hours after chemical dosing on a 96-well plate.LTEA_HepaRG_ABCB11 is one of 102 assay component(s) measured in the LTEA HepaRG cell culture assay. It is a marker of Steatosis/NR mediated transport.Data from the assay component LTEA_HepaRG_ABCB11 was analyzed into 1 endpoint. This assay endpoint, LTEA_HepaRG_ABCB11, was analyzed with bidirectional fitting relative to DMSO as the negative control and baseline of activity. Using a type of inducible reporter, measures of mRNA induction for gain or loss-of-signal activity can be used to understand regulation of transcription factor activity. To generalize the intended target to other relatable targets, this assay endpoint is annotated to the transporter intended target family, where the subfamily is ABC transporter.
A total of 1060 chemcials from the ToxCast library were tested in eight-point concentration-response experiments. Cell culture and cytotoxicity assays were conducted at Thermo Fisher Scientific's Custom Services facility (Madison, WI). A single lot of human HepaRG cells (Thermo Fisher Scientific, Frederick, MD) was used for the cell culture experiments. 96-well format collagen type I coated plates of human HepaRG cells were prepared using established methods. Briefly, cryopreserved HepaRG cells were thawed, plated at a density of approximately 100,000 cells/well in HepaRG Thaw, Plate, and General Purpose media (HPRG770, Thermo Fisher Scientific), and incubated for 48 hours. 0.5% DMSO was selected as vehicle control to balance the requisite need of DMSO in HepaRG cultures to maintain differentiation (for example, baseline metabolism, proportions of hepatocytes vs. cholangiocytes), while enabling further hepatic receptor pathway activation (for example, PXR and CAR) in response to chemical exposure. 48 hours after plating, the culture medium was replaced with HepaRG Serum-Free Incudtion Media. Cells were exposed to each test chemical in duplicate and maintained in CO2 incubators for another 48 hours. Chemical plates were thawed to room temperature and 200x concentrations of treatment groups were prepared. 8-point conentration-reponse curves were made with the highest exposure at 100 uM, followed by half-log dilutions, all in 0.5% DMSO. Each test plate contained variouse controls, induction positive controls (1mM phenobarbital), cytotoxicity positive controls ([…] aflatoxin B1), vehicle controls (0.5% DMSO), and total lysis controls (0.5% DMSO). Cell morphology images were taken using an Essen IncuCyte FLR automated microscope, with six 96-well plates imaged in about 24 minutes. Images were captured and exported and JPEG files. Spent culture media was transfered to black-well plates for the LDH assay, and remaining media was sorted at -80 C for later use. Cells were treated with RLT buffer and frozen until shipped for gene expression analysis. Total RNA was isolated from the cell suspension in 75 uL of Buffer RLT (Qiagen, Germantown, MD 20874) by Quintiles/Expression Analysis (Durham, NC) using a custom isolation procedure. Total RNA from each plate well was transferred to a preamplification plate. Fluidigm's 96.96 Dynamic ArrayTM (Fluidigm, Amsterdam, the Netherlands) technology was used for gene expression analyses by quantitative reverse transcription polymerase chain reaction (qRT-PCR, performed by Quintiles/Expression Analysis, Durham, NC)89. Standard TaqManTM Assays (Applied Biosystems/ThermoFisher Scientific, Foster City, CA) were used to assess the expression of 93 genes selected based on their selectivity and sensitivity to important hepatic receptors known to be modulated by environmental chemicals; importance in human hepatocyte functionality; and hepatotoxicity. […]

Compound	AC50	outcome
CCCCCCCCCCCCCCCCOS(=O)(=O)O	41.1 µM (active)	–
CCCCCCOC(=O)CC(CC(=O)OCCCCCC)(OC(=O)CCC)C(=O)OCCCCCC	–	inactive
OCC(CO)(CO)CO	–	inactive
Cn1cc[nH]c1=S	–	inactive
NNC(=O)c1ccncc1	–	inactive
CCCCC(CC)C(=O)OCCOCCOCCOC(=O)C(CC)CCCC (stereo not given)	–	inactive
CCc1ccc(O)c(C(C)(C)C)c1	–	inactive
CCCCN1C(=O)[C@@H]([C@H](O)C2CCCCC2)NC(=O)C12CCN(Cc1ccc(Oc3ccc(C(=O)O)cc3)cc1)CC2	0.849 µM (active)	–
O=c1[nH]cnc2c1ncn2[C@H]1CC[C@@H](CO)O1	–	inactive
OC[C@H]1O[C@@](CO)(O[C@H]2O[C@H](CO)[C@@H](O)[C@H](O)[C@H]2O)[C@@H](O)[C@@H]1O	–	inactive
Cc1ncc([C@@H](CCCCCCc2ccc3c(n2)NCCC3)CC(=O)O)cn1	–	inactive
COS(C)(=O)=O	–	inactive
CCOC(N)=O	–	inactive
COCc1nnc(-c2ccc[n+]([O-])c2)n1-c1c(Cl)c(Cl)cc2[nH]c(=O)c(=O)[nH]c12	–	inactive
CCCCCCCCN(C)C	–	inactive
COc1cc(C(C)C)c2c(c1)S(=O)(=O)N(COc1cc(=O)n3cccc(OCCN4CCCCC4)c3n1)C2=O	17.5 µM (active)	–
Nc1ccn([C@@H]2O[C@H](CO)[C@@H](O)[C@@H]2O)c(=O)n1	–	inactive
O=S(=O)(O)c1ccc(N=Nc2c(O)ccc3cc(S(=O)(=O)O)ccc23)cc1	–	inactive
CC1(C)C(=O)N(Cl)C(=O)N1Cl	–	inactive
O=C(O)[C@H](O)[C@@H](O)C(=O)O	–	inactive

Compound	AC50	outcome
O=C(O)c1cccc(C(=O)O)c1	–	inactive
OC[C@H]1O[C@@H]2O[C@H]3[C@H](O)[C@@H](O)[C@@H](O[C@H]4[C@H](O)[C@@H](O)[C@@H](O[C@H]5[C@H](O)[C@@H](O)[C@@H](O[C@H]6[C@H](O)[C@@H](O)[C@@H](O[C@H]7[C@H](O)[C@@H](O)[C@@H](O[C@H]1[C@H](O)[C@H]2O)O[C@@H]7CO)O[C@@H]6CO)O[C@@H]5CO)O[C@@H]4CO)O[C@@H]3CO	–	inactive
CCN(CC)C(=S)SSC(=S)N(CC)CC	–	inactive
CCCCCOC(C)=O	–	inactive
O=C(O)c1cccc(C[C@@H]2COc3ccc(OCc4nc5cc(F)ccc5s4)cc3[C@@H]2O)c1	79.3 µM (active)	–
NC(=O)N1c2ccccc2C=Cc2ccccc21	–	inactive
OC(Cn1cncn1)(Cn1cncn1)c1ccc(F)cc1F	–	inactive
CCCCOC(=O)c1ccccc1	–	inactive
OCCOCCOCCO	–	inactive
Cc1nccn1-c1ccc(Sc2cccc(C3(C(N)=O)CCOCC3)c2)cc1	9.74 µM (active)	–
NC(N)=O	–	inactive
CC(C)CC(C)O (stereo not given)	–	inactive
O=C1CN(N=Cc2ccc([N+](=O)[O-])o2)C(=O)N1	27.7 µM (active)	–
OCCNCCO	60.5 µM (active)	–
O=C(O)c1ccc2c(c1)nc(C(=O)NC1CCN(C3CC3)CC1)n2Cc1cc(-c2ccc(Cl)s2)on1	–	inactive
CCCc1ccccc1	–	inactive
CC(C)CCCCCCOC(=O)C1CCCCC1C(=O)OCCCCCCC(C)C (stereo not given)	–	inactive
NC(=O)N(O)[C@@H]1COc2cc(OCc3ccccc3)ccc21	–	inactive
c1ccc2c(c1)-c1cccc3c1c-2cc1ccccc13	15.1 µM (active)	–
C[C@]12C=CC(=O)C=C1CC[C@H]1[C@@H]3C[C@@H](O)[C@](O)(C(=O)CO)[C@@]3(C)C[C@H](O)[C@@]12F	–	inactive
